# ± gives the standard deviation.
# Legend:
# [1] = test system: MILI (PIWIL2) piRISC loaded with L1MC piRNA (26 nt); test: pre-steady-state target cleavage rate (min^-1); guide: L1MC piRNA 5'p-UAACUAAAUACUAUGCAAGCUGUAGG; higher = faster piRNA-guided slicing of the target; details: auxiliary factor: 500 nM mouse GTSF1;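 note: 1 nM active piRISC with 0.1 nM target library at 33 °C single turnover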
# Method in brief: (§1)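 Cleave-'n-Seq measured uncleaved targets by sequencing after a transcribed, DNA-blocked target RNA library […] was mixed with 1 nM active affinity-purified piRISC holding one synthetic guide, with or without 500 nM GTSF1 partner protein, at 33 °C in HEPES–potassium acetate buffer for 0–8 or 0–960 min. Counts were normalised to depth and to weakly complementary targets, three trials were pooled, and k3 was capped at 0.0001 min^-1. A burst-and-steady-state fit gave the pre-steady-state cleavage rate.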
# [2] = test system: EfPiwi piRISC loaded with L1MC piRNA (26 nt); test: pre-steady-state target cleavage rate (min^-1); auxiliary factor: 500 nM Ephydatia muelleri Gtsf1; guide: L1MC piRNA 5'p-UAACUAAAUACUAUGCAAGCUGUAGG; MIWI and MILI are mouse PIWI proteins and EfPiwi is from a freshwater sponge; tags in brackets are library labels; higher = faster piRNA-guided slicing of the target
# Method in brief: as §1
Sequence,pre-steady-state target cleavage rate [1],pre-steady-state target cleavage rate [2]
UCCUGCUUGAGCUUGCAUAGUAUUUACAAA,0.0564 ± 0.017,0.00279 ± 0.0023
UCCUCCUACAGCUUGCAUAGUAUUUUCAUA,0.091 ± 0.02,0.00665 ± 0.0037
UCCUGCUACAGCUUGCAUAGAAUUAAGUUA,0.048 ± 0.012,0.00288 ± 0.0022
UCCUGGAUCAGCUUGCAUAGGAUUUAGUUA,0.0049 ± 0.0037,0.0025 ± 0.0024
UCCUCCUACUGCUUGCAUAGUAUUUAGAUA,0.085 ± 0.015,0.0056 ± 0.0026
UCCUGCUACAGCUUGCAUAGUUUUUUCAAA,0.0433 ± 0.014,0.00248 ± 0.0022
UCCUGCUACAGCUUGCGAUAGUAUUUAGUUA,0.0073 ± 0.0045,0.00987 ± 0.0026
UCCUCCUACAGCUUGCAUAGUAAUUAGAAA,0.127 ± 0.032,0.00474 ± 0.0026
UCCUCCUACAGCUUGCAUAGUAUUUACAAA,0.197 ± 0.04,0.00422 ± 0.003
UCCUGCUACAGCUAGCAUAGUAUUUACUUA,0.351 ± 0.051,0.00364 ± 0.0025
UCCUCCUACAGCUUGCUUAGUAUUUAGAAA,0.091 ± 0.018,0.00569 ± 0.0027
UCCUGGAACAGCUAGCAUAGUAUUUAGAUA,0.118 ± 0.02,0.0041 ± 0.0023

# — the supplement of paper PMC10338343
